Test results reported in PubChem BioAssay AID652015 (National Center for Advancing Translational Sciences (NCATS), 2013).
Records with an inconclusive call do not appear. Calls follow the shape of the dose curve; as a rule, active = well fitted inhibition curve with a large enough effect; inconclusive = small, poorly fitted or top-dose-only effect; inactive = no such curve, though single readings can be large or run the other way.

What follows are compounds tested against Coelenterazine h 2-monooxygenase (Renilla reniformis) (UniProt P27652) (assay: qHTS Assay for Inhibitors of Sea Pansy Luciferase from the GSK Published Protein Kinase Inhibitor Set). Details: purified Renilla luciferase, luminescence; series mostly up to 57.5 µM; activity change, negative = inhibition: at the top concentration.
In short: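 qHTS (roughly 60 uM down to 300 pM) against 1 nM Renilla luciferase, substrate coelenterazine h 5 uM, Tris acetate pH 7.5 buffer with NaCl, Tween-20 and BSA. Luminescence measured after an average 2 min incubation.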

Chain of Coelenterazine h 2-monooxygenase (Renilla reniformis) (P27652 whole entry, looked up): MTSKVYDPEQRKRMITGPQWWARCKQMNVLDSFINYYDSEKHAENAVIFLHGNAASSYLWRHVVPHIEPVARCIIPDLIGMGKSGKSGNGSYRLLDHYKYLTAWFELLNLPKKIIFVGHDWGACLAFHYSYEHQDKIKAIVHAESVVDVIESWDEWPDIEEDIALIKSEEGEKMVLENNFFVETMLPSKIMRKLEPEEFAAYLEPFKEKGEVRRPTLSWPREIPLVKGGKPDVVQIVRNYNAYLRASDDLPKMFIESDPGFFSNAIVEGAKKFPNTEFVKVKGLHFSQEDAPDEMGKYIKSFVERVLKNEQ

Activity change, negative = inhibition, inactive:
NC(=O)c1sc(-n2cnc3cc(C(F)(F)F)ccc32)cc1OCc1ccccc1Br 51.9%
COc1ccc2ncn(-c3cc(OC(C)c4ccccc4Cl)c(C(N)=O)s3)c2c1 (centres undefined) 8.76%
COc1cc2ncnc(Nc3ccc4c(cnn4Cc4ccccc4)c3)c2cc1OC 9.63%
COc1ccc2cc(-c3c(-c4ccncc4)nc(-c4ccc(S(C)=O)cc4)n3C)ccc2c1 (centres undefined) 17.1%
CN1CCC(C(=O)Nc2n[nH]c3nc(-c4ccc(O)cc4)c(Br)cc23)CC1 10.1%
N#Cc1cccc(Nc2nccc(-c3cnn4ncccc34)n2)c1 17.2%
c1ccc(-c2[nH]ncc2-c2ccnc(-c3ccc(OCCN4CCOCC4)cc3)c2)nc1 25.2%
O=C(Nc1n[nH]c2nc(-c3ccco3)c(Br)cc12)C1CC1 18.8%
O=C(Nc1n[nH]c2nc(-c3ccc(O)cc3)c(Br)cc12)C1CC1 51.9%
Cc1cc(-c2ccco2)cc(C)c1C=Cc1cncc(-c2nn[nH]n2)c1 -3.41%
Cc1ccc(NC(=O)CC2CC2)cc1-c1ccc(C(=O)NCC2CC2)cc1 38.6%
COc1ccc2cc(-c3c(-c4ccncc4)nc(-c4ccc(S(C)(=O)=O)cc4C)n3C)ccc2c1 -10.9%
CCCN1CCC(Oc2cc(Nc3nc(Nc4cccc(F)c4C(N)=O)c4cc[nH]c4n3)c(OC)cc2Cl)CC1 64.1%
CS(=O)(=O)CCNCc1ccc(-c2ccc3ncnc(Nc4ccc(OCc5cccc(F)c5)c(C(F)(F)F)c4)c3c2)o1 48.1%
CN(c1ccc(NC(=O)NCCN2CCOCC2)cc1)c1ccnc(Nc2ccc(CS(C)(=O)=O)cc2)n1 30.7%
CCc1ccc(Oc2nccc(-c3c(-c4ccc(F)cc4)ncn3C3CCNCC3)n2)cc1 -14.4%
NC(=O)Cc1ccccc1Oc1nccc(-c2c(-c3ccc(F)cc3)ncn2C2CCNCC2)n1 36.4%
Clc1ccc(-c2nn3ncccc3c2-c2ccnc(Nc3ccccc3)n2)cc1 49.5%
COc1cc(Nc2ncc(-c3ccccc3)o2)cc(OC)c1 12.4%
CNC(=O)c1sc(-n2cnc3cc(OC)c(OC)cc32)cc1OCc1ccccc1C(F)(F)F 22.9%
CN1CCC(C(=O)Nc2n[nH]c3nnc(-c4ccccc4)cc23)CC1 39.3%
COC(=O)Nc1nc2ccc(Oc3cccc(NC(=O)Nc4cc(C(F)(F)F)ccc4F)c3)cc2[nH]1 40.9%
CCn1c(-c2nonc2N)nc2cncc(C(=O)NCCNC)c21 39.8%
FC(F)(F)c1cccc(Nc2nccc(-c3cnn4nc(-c5ccccc5)ccc34)n2)c1 21.2%
Cc1cc(O)cc(C)c1C=Cc1cncc(-c2nn[nH]n2)c1 35.1%
COc1ccc(-c2nn3ncccc3c2-c2ccnc(Nc3ccc4c(c3)OCCO4)n2)cc1 9.89%
Nc1nccc(C#Cc2cncnc2Nc2ccc(OCc3cccc(F)c3)c(Cl)c2)n1 1.01%
COc1cccc(-c2c[nH]c3c(NN=Cc4ccncc4)ncnc23)c1 39.2%
CNC(=O)c1cccc(C#Cc2cncnc2Nc2ccc(OCc3cccc(F)c3)c(Cl)c2)c1 4.44%
Fc1ccc(-c2ncn(CCCN3CCOCC3)c2-c2ccncc2)cc1 51.9%
COc1cccc(-n2ncc3c(NN=Cc4ccc(F)cc4)ncnc32)c1 30.7%
CCS(=O)(=O)c1ccc(OC)c(Nc2ncc(-c3cccc(F)c3)o2)c1 39.5%
c1ccc(-c2[nH]ncc2-c2ccnc(-c3ccc(OCCn4ccnc4)cc3)c2)nc1 -9.9%
Clc1ccc(CNc2nccc(-c3cnn4ncccc34)n2)cc1 37.5%
Fc1cccc(COc2ccc(Nc3ncncc3C#Cc3ccccc3)cc2Cl)c1 46.2%
Nc1nc(-c2ccc(F)cc2)c(-c2ccc3ncccc3n2)s1 21.4%
Nc1nccc(-c2c(-c3ccc(F)cc3)ncn2CCCN2CCOCC2)n1 25.3%
Fc1cccc(COc2ccc(Nc3ncnc4sc(-c5cccs5)cc34)cc2Cl)c1 15.6%
CCOc1nccc2c1nc(-c1nonc1N)n2CC 45.4%
